According to PubChem BioAssay AID1117319 (Southern Research Institute, 2015):
Several values for one entry are separate records, joined by “and”; a condition that tells them apart may be missing. Equal entries are not always repeated. Among all 260,000 compounds or so, about 1,500 (0.58%) were called active. Not shown: some 5% with an inconclusive outcome.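 The calls were made as follows: active = inhibition above a set limit at one or more doses, reproduced on every date tested; inconclusive = results disagree between test dates, or hit never tested in dose response; inactive = the rest.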 The list is a sample of the results. Potency and affinity values are given separately.

Biological target: Virion infectivity factor (Human immunodeficiency virus type 1 group M subtype B (isolate BH10)) + Virion infectivity factor (Human immunodeficiency virus type 1 group M subtype B (isolate BRU/LAI)) + Virion infectivity factor (Human immunodeficiency virus type 1 group M subtype B (isolate PCV12)) + Virion infectivity factor (Human immunodeficiency virus type 1 group M subtype B (isolate HXB2)) + DNA dC->dU-editing enzyme APOBEC-3G (Homo sapiens) (UniProt P69720+P69721+P69722+P69723+Q9HC16)
Test: HIV-1 Vif–A3G interaction blockers – biochemical, TR-FRET, GST-Vif 1-94, biotin-A3G peptide, dose response retest, primary screen (AID 1117319);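 also: Vif residues 1-94 fused to GST binding biotinylated APOBEC3G peptide 110-148; 0% = full assay without inhibitor and 100% = GST in place of GST-Vif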
Details: TR-FRET GST-Vif / biotin-A3G peptide binding; active compounds read high

inhibition, inactive:
COc1ccc(-c2csc(N(CCc3ccccc3)C(=O)COc3ccccc3)n2)cc1 -2.24%
O=C1CC(c2ccccc2)NC(=S)N1 (configuration not stated) 0.02%
Cc1ccc(/C=c2\sc3n(c2=O)CN(c2cccc(Br)c2)CN=3)o1 27.7%
Cc1onc(-c2ccccc2)c1C(=O)N1CCN(c2ccc([N+](=O)[O-])cc2)CC1 -0.35%
O=C1N(Cc2cccc(Cl)c2)C[C@@H]2C[C@@H](c3c[nH]c4ccccc34)N3CCC[C@@]123 0.3%
Cc1ccc(C(=O)OCC(=O)NCc2ccccc2)cc1S(=O)(=O)N1CCCCC1 -8.21%
Cn1c(N2C(=O)CC(Cc3ccccc3)C2=O)nc2ccccc21 (configuration not stated) -1.11%
O=C1NC(=S)SC1=Cc1ccccc1Cl 1.68%
O=C1NC(=O)C(=Cc2ccco2)S1 -2.41%
Cc1sc2ncn(-n3c(C)ccc3C)c(=O)c2c1C 5.69%
COc1ccccc1-n1c(CNC(=O)c2ccco2)nnc1SCC(=O)Nc1ccc(F)cc1 -4.03%
Cc1nc2[nH]c(=S)[nH]c(=O)c2nc1C 17.2%
O=c1[nH]c(=S)[nH]c2nccnc12 -0.53%
COc1cc(C(=O)Nc2c(C)cc(C)cc2C)c([N+](=O)[O-])cc1OC -0.83%
O=C(CCc1nnc(CCCCc2ccccc2)o1)N1CCCC(O)C1 (configuration not stated) 20%
COc1cc(/C=N/NC(=O)CNc2n[nH]c(=O)[nH]c2=O)ccc1OCc1ccccc1 2.21%
O=C(CNc1n[nH]c(=O)[nH]c1=O)N/N=C/c1ccccc1 -4.54%
COc1ccc(C(CNC(=O)c2ccc(OCC3CCCO3)cc2)N2CCOCC2)cc1 (configuration not stated) -4.51%
CCCn1c(NC(=O)CSCC(=O)Nc2cc(C)on2)nc2ccccc21 -0.74%
COc1ccc2nc3ccccc3nc2c1 0.36%
c1coc(Cn2c(-c3ccco3)nc3ccccc32)c1 6.18%
COc1ccc2nc3c(nc2c1)CCCC3 -1.28%
S=c1nc(-c2ccco2)[nH][nH]1 6.53%
c1coc(-c2ncc[nH]2)c1 0.85%
c1coc(-c2cnc3ccccc3n2)c1 -5.45%
c1coc(-c2nc3ccccc3s2)c1 1.82%
CCn1c(-c2ccco2)nc2ccccc21 0.82%
COc1ccc(N(C(=O)c2ccco2)C(C(=O)NC2CCCC2)c2ccco2)cc1OC (configuration not stated) 0.94%
COc1ccccc1/C=C/C(=O)OCC(=O)NC(=O)NC1CCCC1 -1.97%
CCn1cc(Cl)c(C(=O)Nc2cccc(C(F)(F)F)c2)n1 -0.07%
CC1(C)CC(NC(=O)COc2ccc([N+](=O)[O-])cc2)CC(C)(C)N1 -0.99%
CC(C(=O)O/N=C(\N)c1cccnc1)c1ccc([N+](=O)[O-])cc1 (configuration not stated) -1.85%
COc1cc(/C=C/C(=O)OCC(=O)c2ccc(S(=O)(=O)N3CCCCC3)cc2)cc(OC)c1OC -29.8%
Cc1ccc(OCCSc2nc(NC(C)C)nc(NC(C)C)n2)cc1 -8.83%
CC(C)(C)NC(=O)CN1CCN(C(=O)CCl)CC1 -2.69%
Cc1oc2ccc(O)c(CN3CCOCC3)c2c1C(C)O (configuration not stated) -6.07%
COCCN1C(=O)CC(NNC(=O)c2ccc(S(=O)(=O)N3CCCC3)cc2)C1=O (configuration not stated) 8%
CCCC(C)NC(=O)c1ccc(-c2ccccc2)cc1 (configuration not stated) -5.95%
Nc1nc(-c2ccco2)cs1 -0.78%
Nc1nnc(-c2ccco2)s1 15.6%
CCOC(=O)c1cnc(-n2nc(C)cc2C)[nH]c1=O -8.45%
Cc1sc(-c2ccccn2)nc1OC(=O)c1ccc(Cl)c(Cl)c1 -6.3%
O=C(COC(=O)c1c2c(nc3ccccc13)/C(=C/c1cccc([N+](=O)[O-])c1)CCC2)NC1CCS(=O)(=O)C1 (configuration not stated) 29.1%
CC1CCCCC1NC(=O)COC(=O)c1c2c(nc3ccccc13)/C(=C\c1ccco1)CC2 (configuration not stated) 4.28%
CN1CCc2nc3ccccc3c(C(=O)OCC(=O)N(CCC#N)c3ccccc3)c2C1 -5.14%
CN(CCC#N)C(=O)COC(=O)c1nn(-c2ccccc2)c(=O)c2ccccc12 -3.88%
CC1CCCCC1NC(=O)COC(=O)c1ccc2ccccc2n1 (configuration not stated) -3.73%
CCc1nc2ccccc2c(C(=O)OCC(=O)NC2CCCC2)c1C 4.22%
Cc1ccc(N(Cc2ccccc2)C(=O)c2cccc(S(=O)(=O)N3CC(C)OC(C)C3)c2)cc1 (configuration not stated) 5.98%
CCCCc1nnc(NC(=O)Cc2ccc(S(=O)(=O)N3CCOCC3)s2)s1 -4.48%
CCc1ccc(CN(C)C(C)C(=O)NCc2ccccc2)cc1 (configuration not stated) -5.54%
CCOC(=O)c1oc2cc(C)cc(C)c2c1C 12.6%
C[C@]1(C(=O)NCCN2CCOCC2)C=C[C@@H](Cc2ccccc2)N1C(=O)c1ccccc1 -2.79%
N#Cc1cnc(N)c(Br)c1 -0.24%
COc1ccc(-n2c(=S)[nH]c3cc(C(=O)NCc4cccnc4)ccc3c2=O)cc1 -1.63%
Fc1cccc(F)c1-n1c(CN2CCOCC2)csc1=S -4.65%
C/C(N)=C(/C#N)C(=O)CSc1nnc(Nc2ccccc2C)s1 5.27%
C/C(N)=C(/C#N)C(=O)CSc1nnc(Nc2cccc(C)c2)s1 29.1%
Cn1c(SCC(=O)NCc2ccc3c(c2)OCO3)nnc1-c1cc2ccccc2cc1O 5.67%
CCNc1nc(NCC)nc(SCC(C)=O)n1 1.47%
O=C(CCc1c[nH]c2ccccc12)NCc1ccco1 14.9%
NS(=O)(=O)c1ccc(CNC(=O)c2ccc(S(=O)(=O)NCc3ccco3)cc2)cc1 -7.37%
O=C(Cc1c[nH]c2ccccc12)NCc1ccco1 -2.84%
O=C(NCc1ccccc1F)c1ccc(S(=O)(=O)NCc2ccco2)cc1 1.91%
O=C(NCCc1ccccc1)c1nc2ncccn2n1 8.66%
COc1ccc(NC(=O)CCNS(=O)(=O)c2cccc3nonc23)cc1Cl 7.84%
COc1ccccc1/C=C(/CC(=O)NCc1ccc(F)cc1)c1nc2ccccc2s1 -7%
COc1ccc(/C=C(/CC(=O)NCc2ccc(Cl)cc2)c2nc3ccccc3s2)cc1 2.71%
COc1ccc(Cl)cc1C(=O)Nc1ccccc1N1CCN(C)CC1 1.41%
COC(=O)/C(=C/c1ccco1)NC(=O)c1ccccc1 11.2%
O=C(Nc1ccc(C(=O)O)cc1)/C(=C\c1ccco1)NC(=O)c1ccccc1 26.2%
Fc1ccc(-c2cc(C(F)(F)F)nc(-n3cccn3)n2)cc1 21.7%
CCc1ccc2[nH]c(=O)c(C(c3nnnn3CCOC)N3CCN(c4ccc(F)cc4)CC3)cc2c1 (configuration not stated) 9.01% and 16.1%
CCc1ccc2[nH]c(=O)c(C(c3nnnn3CCOC)N3CCN(c4ccccc4)CC3)cc2c1 (configuration not stated) 9.41% and 22.6%
Cc1ccc(SCC(=O)NNC(=O)CCS(=O)(=O)c2ccc(C)cc2)cc1 -4.89%
CCCNC(=O)c1ccccc1C(=O)NCCC -3.84%
CCOCCCNC(=O)c1ccccc1Br 79.3%
Cc1nn(-c2ccccc2)c(C)c1C1C(C#N)=C(N)Oc2n[nH]c(C)c21 (configuration not stated) -0.66%
CCCCC(=O)Nc1cccc(-c2csc(-c3ccccc3)n2)c1 -12.6%
O/N=C1\CC(O)Cc2nonc21 (configuration not stated) -4.67%
CCCC(c1nnnn1CC(=O)OCC)N(Cc1cc2ccc(C)cc2[nH]c1=O)C1CCCC1 (configuration not stated) 4.45% and 9.64%
CCCC(c1nnnn1CC(=O)OCC)N(Cc1cc2c(C)cc(C)cc2[nH]c1=O)C1CCCC1 (configuration not stated) 68.5%
O=C(Nc1ncn[nH]1)c1ccccc1O -9.78%
COc1ccc(N2C(=O)C3C4C=CC(C4)C3C2=O)c(OC)c1 (configuration not stated) 1.91%
COc1ccc(NC(=O)CN2CCN(c3ccccc3F)CC2)cc1 8.91%
COC(=O)c1ccc(CN(C(=O)N2CCN(C)CC2)S(=O)(=O)c2ccc(C)cc2)cc1 2.32%
O=C(CSc1nc(-c2ccco2)cc(C(F)(F)F)n1)N1CCCc2ccccc21 -15.3% and -9.35%
CN1CCN(C(=O)CSc2nc(-c3ccco3)cc(C(F)(F)F)n2)CC1 -4.57%
O=C(Nc1ccc(F)cc1)C(=O)C1C(=O)Nc2ccccc21 (configuration not stated) -6.37%
Cc1ccc(NC(=O)C(=O)NCc2ccc(/C=C(/C#N)C(=O)NCc3cccnc3)o2)cc1 7.86%
CCOC(=O)C1=C(O)/C(=C\c2sccc2C)N=C1C 0.95%
Cc1ccc(NC(=O)C(=O)NCc2ccc(/C=N/NC(=O)c3c(C)nc4cc(C)ccn34)o2)cc1 19.2%
COC(=O)C1=C(O)/C(=C\c2ccc(OCC(=O)Nc3ccccc3)cc2)N=C1C -9.89%
Cc1ccc(NC(=O)C(=O)NCc2ccc(/C=N/NC(=O)c3c(C)nc4ccccn34)o2)cc1 26.2%
CCOC(=O)C1=C(O)/C(=C\c2cccs2)N=C1C 15.1%
CCOC(=O)c1ccc(NC(=O)C(=O)NCc2ccc(/C=C(/C#N)C(=O)NCCOC)o2)cc1 -2.3%
O=C(NCc1ccc(/C=c2\sc3n(c2=O)CCN=3)o1)C(=O)Nc1ccccc1 -17%
